Compounds with a hit are over-represented: about 10% of the library has one in this group of screens.
CtBP-E1A inh: inhibitors of CtBP/E1A interaction; AlphaScreen GST-E1A/His-CtBP binding, 1536-well; active compounds read low; activity change, % (concentration not given with the values); 0.49% of 340,000 active; AID 651724; in the data active = activity change below about -65%; inconclusive = mostly about -30% to -63%
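Protein mix (5X: 125 nM each GST-E1A, His-CtBP) was incubated with pinned compound 2 h at 37 deg C in dark, in 50 mM Tris pH 8.0 buffer with 300 mM NaCl. Glutathione donor and nickel acceptor beads followed; AlphaScreen signal read after 1 h.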
G9a inh: G9a (human) methyltransferase inhibition. 8.8% of 350,000 active. Potency, µM (highest dose often 102 µM), hits mostly inhibitors. Q96KQ7. G9a H3K9 monomethylation, AlphaScreen, 2 h; also: nearly all actives have a fitted effect of over 75% in size
Target sequence (Q96KQ7 913-1193 limits assumed): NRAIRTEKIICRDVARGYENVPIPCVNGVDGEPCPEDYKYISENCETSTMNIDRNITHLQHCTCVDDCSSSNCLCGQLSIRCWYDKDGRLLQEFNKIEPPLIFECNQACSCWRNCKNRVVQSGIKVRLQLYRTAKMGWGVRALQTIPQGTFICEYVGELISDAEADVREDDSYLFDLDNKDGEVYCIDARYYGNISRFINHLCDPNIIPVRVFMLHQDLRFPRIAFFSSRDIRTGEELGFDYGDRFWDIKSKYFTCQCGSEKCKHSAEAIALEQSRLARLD
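Signal arises when biotinylated H3K9 peptide, once monomethylated, bridges streptavidin donor and antibody-captured acceptor beads. Enzyme at 20 nM was preincubated 15 min with test compounds; peptide 500 nM and SAM 20 uM then reacted for 2 h.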
JMJD2A Tudor: inhibitors of human JMJD2A Tudor domain | O75164 | AlphaScreen JMJD2A-Tudor / H3K4me3 peptide binding | Potency, µM (doses to about 114 µM), actives largely listed as inhibitors | 4.4% of 390,000 active; also: nearly all actives have a fitted effect of over 50% in size
HP1b binding inh: blocks HP1-beta chromodomain binding to methylated histone tails | P83916 | AID 540317 | 0.56% of 390,000 active | AlphaScreen HP1-beta / biotin-H3K9me3 peptide binding | Potency, µM (doses to about 114 µM), actives largely listed as inhibitors; also: nearly all actives have a fitted effect of over 70% in size
Target sequence (P83916 whole entry, looked up): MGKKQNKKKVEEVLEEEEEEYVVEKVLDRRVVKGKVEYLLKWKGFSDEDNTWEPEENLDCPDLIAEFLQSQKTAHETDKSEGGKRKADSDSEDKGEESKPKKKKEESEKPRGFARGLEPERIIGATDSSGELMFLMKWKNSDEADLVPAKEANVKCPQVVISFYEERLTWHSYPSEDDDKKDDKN
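AlphaScreen: HP1-beta (50 nM) preformed 30 min with biotin-H3(1-18)K9me3 peptide (50 nM) in PBS pH 7.4, 0.01% Tween-20. Compound added for 30 min at RT, then streptavidin donor/nickel chelate acceptor beads (10 ug/mL) for 30 min.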
BAZ2B block: inhibitors of human BAZ2B bromodomain; AlphaScreen BAZ2B-H3K14Ac peptide displacement; 4.4% of 360,000 active; Potency, µM (top dose mostly 114 µM), most hits filed as inhibitors; Q9UIF8; also: nearly all actives have a fitted effect of over 60% in size
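BAZ2B (50 nM) with biotin-H3(5-23)K14Ac peptide (50 nM) in PBS pH 7.4, 0.01% Tween-20, preformed 30 min, then compound 30 min at room temperature; top concentration 110uM. AlphaScreen streptavidin donor/nickel chelate acceptor beads (10 ug/mL final), 20 min dark, signal read.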
Six1-Eya2 blk: blocks human Six1 binding to Eya2; Q15475+O00167; AlphaScreen GST-Six1/His-Eya2 binding, biochemical; active compounds read low; activity change, % (concentration not given with the values); 0.56% of 360,000 active; AID 651725; in the data active = activity change below about -65%; inconclusive = mostly about -30% to -63%
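Six1/Eya2 binding was read as AlphaScreen signal after compounds were pinned into GST-Six1 plus His-tagged Eya2 (5X stock 250/500 nM) in pH 8.0 Tris/NaCl/TCEP buffer, beads added, then incubated 1 h, 37 C, dark.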
Numbers stand for hits; – = inactive; ? = inconclusive; · = not tested or not shown; [ ] = remark or other dose. Unless noted, calls follow the shape of the dose curve; as a rule, active = well fitted inhibition curve with a large enough effect; inconclusive = small, poorly fitted or top-dose-only effect; inactive = no such curve, though single readings can be large or run the other way.

SMILES	CtBP-E1A inh	G9a inh	JMJD2A Tudor	HP1b binding inh	BAZ2B block	Six1-Eya2 blk
O=C1CCCC2=C1C1(CCCC1)N=C(Nc1nc3cc(Cl)ccc3o1)N2	·	·	–	·	·	·
CC(C)(C)c1cc(CN2CCCC(O)C2)c(O)c(C(C)(C)C)c1 (centres undefined)	–	?	?	–	79µM	–
CCOc1ccc(CCNS(=O)(=O)c2ccc3c(c2)oc(=O)n3C)cc1OCC	·	·	–	–	–	–
CCc1nc2ccc(C(=O)NCCCN3CCCC3=O)cn2c1N(C=O)CC	–	·	·	·	·	–
O=[N+]([O-])c1ccc(N2CCN(CCO)CC2)cc1Sc1ccccn1	–	–	–	–	–	–
Cc1cc(/C=N/N2CCN(C)CC2)c(C)n1-c1ccc(Cl)cc1	–	45µM	50µM	?	?	–
CCCSc1nc2cc(C)c(C)cc2n1CC(O)CO (centres undefined)	·	–	–	–	–	–
O=C(NNC(=S)Nc1ccccc1)c1ccc2ncccc2c1	–	28.2µM	–	–	–	–
CCCN1CCN(C(=O)c2ccccc2-c2nc3ccccc3s2)CC1	–	40µM	–	–	–	–
O=C(Nc1ccc(N2CCCCC2)cc1)c1ccc2ccccc2n1	–	28µM	20µM	?	?	?
O=C(Nc1nc(-c2ccc(S(=O)(=O)N3CCCC3)cc2)cs1)c1ccco1	-85.2	–	–	–	–	-68.7
CCOc1cc(CNCc2ccccn2)cc(Cl)c1OC	–	?	45µM	–	56µM	–
C=CCNC(=S)Nc1cc(C)ccn1	–	1.6µM	–	–	–	–
CCC1CCCCN1CC(=O)N1CCCc2c1c(=O)oc1ccc(OCc3ccccc3)cc21 (centres undefined)	·	?	–	–	–	·
O=c1cnc2cnc(Oc3ccccc3)nc2n1C1CC1	·	–[0.501 µM]	·	·	·	·
Cc1cccc[n+]1CC(=O)c1ccc(NC(=O)c2ccccc2)cc1	·	·	–	–	–	–
COC(=O)[C@H]1C[C@@H]1[C@H](NC(=O)[C@H]1C[C@@H]1[C@H](NC(=O)OCc1ccccc1)c1ccccc1)c1ccccc1	–	45µM	–	–	–	–
O=C(NC(=S)Nc1ccc(S(=O)(=O)Nc2nccs2)cc1)c1ccccc1F	–	10µM	?	?	?	–
CC(C)Cn1c(=O)c2ccccc2n2c(CCC(=O)Nc3cccc(Cl)c3)nnc12	·	–	–	–	–	·
O=C(O)c1ccc(N2C(=O)/C(=C/c3ccc(-c4ccc([N+](=O)[O-])cc4)o3)C=C2c2ccccc2)cc1	–	5.62µM	7.94µM	14.1µM	11.2µM	–
CCCCCCC(=O)N=Nc1c(O)[nH]c2ccc([N+](=O)[O-])cc12	–	–	?	–	–	–
Cc1cc(C)c(S(=O)(=O)NCC23C=CC(O2)C2C(=O)N(c4ccccc4)C(=O)C23)c(C)c1 (centres undefined)	–	–[0.501 µM]	50µM	?	?	–
COc1ccc2[nH]c3c(=O)n(Cc4ccc(C(=O)N5CCCCCC5)cc4)c(=S)[nH]c3c2c1	·	?	?	–	–	–
Cc1ccc(Nc2nc(-c3c(C)nc4ncccn34)cs2)cc1	-90	40µM	?	–	?	-75
NC(=S)N/N=C/c1ccccc1O	-68	–	89µM	–	35µM	-87
SMILES	CtBP-E1A inh	G9a inh	JMJD2A Tudor	HP1b binding inh	BAZ2B block	Six1-Eya2 blk
COc1cccc(S(=O)(=O)NCc2ccc(C(=O)N3CCN(Cc4ccccc4)CC3)cc2)c1	–	·	–	–	–	–
c1ccc(Cc2nn3c(C4COc5ccccc5O4)nnc3s2)cc1 (centres undefined)	–	5.01µM	–	–	–	–
CC(C)Nc1nc(NC(C)C)nc(C(N)=O)n1	–	–[12.7 µM]	–	–	50.1µM	–
NC(=S)N/N=C/c1ccc(-n2nncc2-c2ccc(Cl)cc2)cc1	–	45µM	?	–	?	–
CCCN(C(=O)c1ccc(N2CCCC2=O)cc1)c1c(N)n(Cc2ccccc2)c(=O)[nH]c1=O	–	–	–	–	–	–
O=[N+]([O-])c1ccc2[nH]c(O)c(N=Nc3ccc(F)cc3)c2c1	–	–	–	–	–	–
CCOC(=O)c1cc(C)n(CC2CCC(C(=O)Nc3ccc(Cl)cc3)CC2)c1C (centres undefined)	·	?	–	–	–	·
O=C(NCCc1cnc[nH]1)c1cccs1	·	·	–	–	–	–
CCCC(c1nnnn1CC(=O)OCC)N(Cc1cc2c(C)cc(C)cc2[nH]c1=O)C1CCCC1 (centres undefined)	–	28.2µM	–	–	–	–
CCCCCCC(C)NC(=S)Nc1cc(S(=O)(=O)N(C)C)ccc1C (centres undefined)	–	–	–	–	–	–
O=C(CN1C(=O)NC2(CCCC2)C1=O)Nc1ccccc1	–	–	–	–	–	–
CCN(CC)S(=O)(=O)c1cccc(-c2n[nH]c(=S)n2/N=C/c2ccc(OC(F)F)cc2)c1	–	1.8µM	?	?	?	–
CC(=O)C1=C(C)OC(N)=C(C#N)C1c1cccc2ccccc12 (centres undefined)	–	·	–	–	–	–
O=C(NCc1ccccn1)c1nc(-c2cccs2)no1	–	28.2µM	–	–	–	–
CCC1CCCCN1C(=O)Cn1c(=O)cc(C(F)(F)F)c2c(C)nn(C)c21 (centres undefined)	·	–	–	–	–	·
Cc1ccc2c(c1)-c1onc(C(=O)N(C)c3cccc(C(F)(F)F)c3)c1CO2	·	–	–	–	–	·
COc1cccc(N2CCN(C(=O)c3cc4c(=O)n(Cc5cccs5)ccc4nc3C)CC2)c1	·	–	?	–	–	·
Cc1cccc(NS(=O)(=O)c2ccc3c(c2)[C@H]2C=CC[C@H]2[C@@H](c2ccc(F)cc2)N3)c1	·	13µM	?	?	–	·
COc1ccc(C(CC(=O)N2CCCC(C)C2)c2c(OC)cc(OC)c3c(-c4ccccc4)cc(=O)oc23)cc1 (centres undefined)	–	–[12.7 µM]	45µM	–	45µM	–
CCC(C)[C@H]1CNCCN1CCc1cc(C(F)(F)F)cc(C(F)(F)F)c1 (some centres undefined)	·	–[2.33 µM]	–	–	50µM	–
COc1cc(OC)c(C2SCCS2)c(OC)c1	–	–	–	–	?	–
CC(Oc1ccc(Cl)cc1)C(=O)NNC(=S)NC(=O)c1ccco1 (centres undefined)	–	11.2µM	–	–	–	–
CCOCCCNC(=O)c1cc2c(=O)n(C)c3ccccc3c2n1C	·	10µM	–	–	–	·
Cc1ccc(NCC(=O)c2ccc([N+](=O)[O-])cc2)cc1	–	8.9µM	?	?	?	?
Cc1cn(CC(=O)N[C@H](C)c2cccc3ccccc23)c(=O)[nH]c1=O	–	·	–	–	·	–
Clc1ccc(SCCn2cncn2)cc1	–	?	45µM	?	?	–
COCCNC(=O)C1CCC(Cn2c(=S)[nH]c3ccccc3c2=O)CC1 (centres undefined)	–	?	79µM	–	–	–
O=C(NCCCn1ccnc1)C(=O)NCC(c1ccco1)N1CCN(c2ccccc2)CC1 (centres undefined)	–	–	–[11.4 µM]	–	56µM	–
COCCn1c(=O)c(-c2ccc(F)cc2)nc2cnc(OCc3ccccc3)nc21	·	–[12.7 µM]	·	·	·	·

Assay outcomes deposited in PubChem BioAssay by National Center for Advancing Translational Sciences (NCATS).
